Consider 48 molecules from PubChem BioAssay AID504832 (National Center for Advancing Translational Sciences (NCATS), 2011).

Out of some 310,000 compounds screened, about 18,000 (5.8%) were called active. Inconclusive results (about 22%) are left out. Calls follow the shape of the dose curve; as a rule, active = well fitted inhibition curve with a large enough effect; inconclusive = small, poorly fitted or top-dose-only effect, or another doubt; inactive = no such curve, though single readings can be large or run the other way. The sample as a whole holds a higher share of actives than the screen did.
% is scaled to controls: 0 for no effect and ±100 for the full control effect; potency is read from the fitted curve at half-maximal effect.

The assay is described as follows: Primary qHTS for delayed death inhibitors of the malarial parasite plastid, 48 hour incubation. To be noted: P. falciparum luciferase growth in erythrocytes; series mostly up to 28.7 µM; activity change, negative = inhibition: at the top concentration. The procedure, abridged:
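Parasite viability was followed by luminescence of a genomically integrated firefly luciferase. Cultures held 0.1% parasitemia at 2% hematocrit (final), incubated under 5% CO2 at 37 C.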
(Quantitative high-throughput screening tests each substance at several concentrations.)
For the molecule `COc1ccc(NC(=O)CCCC2CCCCC2)c(OC)c1`, the “activity change, negative = inhibition” value was 107% (inactive).

With `CCC(=O)N(Cc1cc2cc(OC)ccc2[nH]c1=O)c1ccccc1C`, the “activity change, negative = inhibition” value is 11.8% (inactive).

Consider `CCN(CC(=O)Nc1cccc(S(N)(=O)=O)c1)Cc1nc2ccccc2c(=O)[nH]1`, for which the “activity change, negative = inhibition” value is 97.7% (inactive).

For the molecule `COc1cccc(CNc2ncc(-c3ccccc3)n2C)c1`, the “activity change, negative = inhibition” value was 31.6% (inactive).

For the molecule `O=C(/C=C/c1ccco1)NC(=S)N1CCCCC1`, the Potency result was “inactive”.

`CCOC(=O)C1CCN(Cc2c(C(=O)N3CCOCC3)nc3c(C)cccn23)CC1`: the “activity change, negative = inhibition” value is 0.0838% (inactive).

For `COc1ccc(/C=N/NC(=O)c2ccc3c(c2)OCCO3)c(OC)c1`, the “activity change, negative = inhibition” value was 27.3% (inactive).

For the molecule `N=c1oc2ccccc2cc1C(=O)N/N=C/c1ccccc1`, the “activity change, negative = inhibition” value is 23.4% (inactive).

For `O=C(NCCc1ccc(Cl)cc1)c1cccc(N2CCCC2=O)c1`, the “activity change, negative = inhibition” value is 58.9% (inactive).

For the molecule `Cc1ccc(/C=N/NC(=O)CNC(=O)COc2ccccc2)o1`, the “activity change, negative = inhibition” value was 4.28% (inactive).

For `COc1ccccc1C(=O)N(Cc1ccc(C)o1)C1CCS(=O)(=O)C1` (stereo not drawn), the “activity change, negative = inhibition” value was 27.3% (inactive).

Take `CN(CC#CCC(c1ccccc1)c1ccccc1)C(C)(C)C`: the Potency was 9.28 µM (active).

In the case of `CNCC[C@H](Oc1ccc(C(F)(F)F)cc1)c1ccccc1`, the Potency was 10.4 µM (active).

As for `Cn1nccc1C(=O)N1CCCC(C(=O)c2ccc(Oc3ccccc3)cc2)C1` (stereo not drawn), the “activity change, negative = inhibition” value is -24.4% (inactive).

For the molecule `CC(=O)Oc1cccc(C(=O)Nc2ccccc2NC(=O)c2cccc(OC(C)=O)c2)c1`, the “activity change, negative = inhibition” value is -11.6% (inactive).

As to `COc1ccc(NS(=O)(=O)c2cc(NC(=O)/C=C/c3cc(OC)c(OC)c(OC)c3)ccc2N2CCCCC2)cc1`, the Potency is 1.17 µM (active).

In the case of `CC1(C)NC(=O)N(CC(=O)Nc2cc(C(F)(F)F)cc(C(F)(F)F)c2)C1=O`, the “activity change, negative = inhibition” value is 46.2% (inactive).

In the case of `CCOc1ccc(CCNC(=O)COC(=O)c2ccc(F)c(S(=O)(=O)N3CCOCC3)c2)cc1OCC`, the Potency was 14.7 µM (active).

Turning to `Cc1cc(=O)oc2cc(NC(=O)C(C)Oc3ccccc3)ccc12` (stereo not drawn), the “activity change, negative = inhibition” value is 4.87% (inactive).

Take `COc1ccc(N(Cc2cc3ccc(C)cc3[nH]c2=O)S(=O)(=O)c2ccccc2)cc1`: the “activity change, negative = inhibition” value was -23% (inactive).

For the molecule `Cc1c(NC(=O)Nc2cccc([N+](=O)[O-])c2)c(=O)n(-c2ccccc2)n1C`, the “activity change, negative = inhibition” value is 14.8% (inactive).

Take `CCOc1ccc(OCC)c(NC(=O)CCS(=O)(=O)c2ccc(C)cc2)c1`: the “activity change, negative = inhibition” value was -25.3% (inactive).

Turning to `O=C(Nc1ncc([N+](=O)[O-])s1)C1COc2ccccc2O1` (stereo not drawn), the “activity change, negative = inhibition” value is 53.4% (inactive).

Consider `Cc1cc(C)cc(N(CCC#N)C(=O)CN2C(=O)NC3(CCCC3)C2=O)c1`, for which the “activity change, negative = inhibition” value was 17% (inactive).

Turning to `CN(C(=O)CN1C(=O)/C(=C/c2ccc(Cl)cc2)SC1=S)C1CCS(=O)(=O)C1` (stereo not drawn), the “activity change, negative = inhibition” value was -0.4% (inactive).

Turning to `CC(Sc1nnc(COc2ccccc2)n1-c1ccccc1)C(=O)O` (stereo not drawn), the “activity change, negative = inhibition” value is -26.1% (inactive).

For the molecule `CCCn1cc(S(=O)(=O)c2ccc(C)cc2)c(=O)c2cc(OCC)ccc21`, the “activity change, negative = inhibition” value was -6.8% (inactive).

For the molecule `O=C(/C=C/c1ccc(Cl)cc1Cl)NCc1ccco1`, the Potency was 11.7 µM (active).

As for `COc1cc([N+](=O)[O-])ccc1NC(=O)CN1CCCC1`, the “activity change, negative = inhibition” value was 22.4% (inactive).

Regarding `Cc1cc(NC(=O)c2cc(-c3cccs3)on2)nn1Cc1ccc(Cl)cc1`, the Potency was 10.4 µM (active).

Turning to `CCN(CC)Cc1c(C(=O)OC)nnn1-c1nonc1N`, the “activity change, negative = inhibition” value is -3.97% (inactive).

For `COc1ccc(NC(=O)C2CCC(CNS(=O)(=O)c3csc(C(N)=O)c3)CC2)cc1OC` (stereo not drawn), the “activity change, negative = inhibition” value is -9.3% (inactive).

As for `CC1=CCC2C(=O)N(c3cccc(C(=O)NC(C)c4ccccc4)c3)C(=O)C2C1` (stereo not drawn), the “activity change, negative = inhibition” value was 6.23% (inactive).

For `CCC(=O)N1c2ccc(S(=O)(=O)NCc3ccco3)cc2CC1C` (stereo not drawn), the “activity change, negative = inhibition” value is 44.5% (inactive).

Take `Cc1cc(=O)oc2c3c(cc(OCC(=O)NCCC(=O)N[C@@H](C)C(=O)O)c12)OC(C)(C)CC3`: the “activity change, negative = inhibition” value was 3.13% (inactive).

Consider `COCCOC(=O)C1=C(C)N=c2s/c(=C\c3cccs3)c(=O)n2C1c1cccs1` (stereo not drawn), for which the Potency is 4.15 µM (active).

Turning to `CC(C)C[C@H](NC(=O)[C@@H]1O[C@H]1C(=O)O)C(=O)NCCCCN=C(N)N`, the Potency is 11.7 µM (active).

Take `CCCCN(CC(=O)Nc1cccc(S(=O)(=O)N2CCCC2)c1)Cc1nc2ccccc2c(=O)[nH]1`: the Potency is 3.7 µM (active).

On to `COc1ccc(-c2nc(SCC(=O)N3CCCC3)n[nH]2)cc1`, for which the “activity change, negative = inhibition” value was 5.23% (inactive).

For `Cc1ccc(S(=O)(=O)N2CCN(C(=O)c3ccc(-n4cncn4)c([N+](=O)[O-])c3)CC2)cc1`, the “activity change, negative = inhibition” value was -25.4% (inactive).

`COC(=O)COc1ccc2c(=O)c(Oc3ccccc3Br)coc2c1`: the “activity change, negative = inhibition” value is 13.4% (inactive).

As to `CN(C)CCCN(C(=O)c1ccc(S(=O)(=O)N2CCCc3ccccc32)cc1)c1nc2ccc(F)cc2s1`, the Potency was 13.1 µM (active).

Turning to `O=C(CN1CCN(C2CCS(=O)(=O)C2)CC1)N1N=C(c2ccc(Cl)cc2)CC1c1ccco1` (stereo not drawn), the “activity change, negative = inhibition” value is 28.6% (inactive).

For `CN(C)CCCN=Cc1c(O)n(Cc2ccco2)c(=O)[nH]c1=O`, the “activity change, negative = inhibition” value is 27.8% (inactive).

As for `CCC(C)c1ccc(NC(=S)N2CCCC2)cc1` (stereo not drawn), the “activity change, negative = inhibition” value was 53.4% (inactive).

Take `COc1ccccc1CNS(=O)(=O)c1ccc2c(c1)NC(=O)CS2`: the “activity change, negative = inhibition” value was 28.6% (inactive).

Take `CC1CC(C)CN(c2ccc(S(=O)(=O)N3CCOCC3)cc2)C1` (stereo not drawn): the “activity change, negative = inhibition” value was 4.74% (inactive).

For `COc1ccccc1NC(=O)C(C)OC(=O)c1ccc(-n2cnnn2)cc1` (stereo not drawn), the Potency result was “inactive”.
